The first test has as its system RARb homodimer (NR concentration 270 nM). Put plainly: PBM binding z-score (relative to random genomic background probes); higher = stronger binding; sequences stand for … in GC…GCGATTGACAGCGTAGAATGAAGG
In a few lines: (§1)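 Custom Agilent 4×180K protein-binding microarrays carried double-stranded probes, each with a 34-nt variable region. These regions held direct-repeat seeds, single-nucleotide variants, half-site ablations and random human genomic background sequences. Ligand-free nuclear receptor dimers were incubated on the arrays for 1 h, antibodies against each partner (one per run) detected binding, and scanned fluorescence was regression-normalized. Binding z-scores take the random background probes as reference.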
In turn, ACTCAGAGGACAAAGGTCAGAGCTACGCCAGTGA showed a PBM binding z-score of 4.56.
As to CGTCCAAGGTCAAAGCTCAGTGAAGAGATGACGG, the PBM binding z-score came to 3.72.
Take CCTACTGGGCCAGTCAGAGGTCATTGATCATATG: the PBM binding z-score was found to be 3.65.
The same measure, in the same setting: to CCTACTGGGCCATCAGGTCTTTGATATCAACGTT belongs 0.24.
On the same count and under the same terms, then ACTATTAGTTGATTTAGGGCAACCGATACGACGC, with 0.736.
Same read-out and setting: to CCTCGGAGGACAGAAGGTTAGAGCTGTCCGCTTT belongs 0.668.
With CAGCCTAGGTCAGGGCCAGTGTAGGAGGAACGTT, the PBM binding z-score was determined as 2.75.
Same read-out and setting: then GCTTACGGGTCAAAGGTTTTAGCATGAATAGAAT, with 2.53; and ATAGAAAGGTCGACGAGGTGAGTATACACCGTTT, with 2.88; and TCTAGTTGGTCAAAGGTCACACAATCGAAATGCG, with 5.17.
Regarding CCTACTGGGCCAAAGGTCATCGATTCCAATGCTC, the PBM binding z-score was 4.9.
The same measure, in the same setting: then CAAACTAGGTCACAGAGGTCAAAGTGCGTGCGTA, with 5.64.
On the same count and under the same terms, then CGTCCAAGGTCAATGCTAGGTCAGCGAAAGCATT, with 4.51; and CCTACTGGCCCATTCAGAGGTCATTGATCATATG, with 3.64.
Same read-out and setting: to ATCGAACGGTCGAAGGTGAGTATACCCACCCGAA belongs 0.62.
CAAACTAGGTCACCGGAAGGTTAAAGTCCGCATG yielded a PBM binding z-score of 4.56.
The same measure, in the same setting: then ATCTCTAGGTAAAGTTCAGTGGAAGATCGATAGA, with 2.55; and ATCTCTAGCTAAAAGTTCAGTGAATCCCGAGGAT, with 2.38; and CCTTACGGCTCACTCCAGGTTATAGCATCGGAGT, with 0.313.
The sequence AGAATGAGGTTAAGATCAGGGAAACAGAATACAT came in with a PBM binding z-score of 0.9.
The same measure, in the same setting: then AGAATGAGCTTAAGATCAGGGAAACAGAATACAT, with -0.611.
GCAGACAGGTGAAACGCAGGTAACTCTGGGTGGC: the PBM binding z-score is -0.101.
Still for that read-out and setting: then ACAGACAGGTGATGAAGGTAACTCAAGCTATCAT, with 0.13; and TCTGCTAGGCCAACGATGGTCAGCTAATCTGCTA, with 0.00128; and GTACCAAGGTGAATAGGTCGTTGACGAGTAGGCG, with 1.93.
Still for that read-out and setting: then TCAGACAGGTGAAGTTAACTCAGGTACGCAGTCG, with 0.596.
Still for that read-out and setting: then GATACAGGGACAAGGCCAGAGTACGCGTATTGAT, with 0.843; and ATCCCTAGGTAAGACTCAGTTCAGTGAAGAACGC, with 0.754; and CCGACTGGGGCAAGGTTACGATAACGCACAGCCA, with 1.22.
Sequence TAGCCTAGGTGATGCGGGCCAGTATAGTGTCGGC yielded a PBM binding z-score of -0.307.
Same read-out and setting: to ATCGAAAGCTCGACGAGGTGAGTATACACCGTTT belongs -0.193; to GCGACTGGGGCATAGCAGGTTACCATAAGGTTGG, 1.04; to TCTAGCAGGCCAGAGGGTCACTCATGAGGTACGG, 2.62.
On the same count and under the same terms, then CCTGATAGGTCAATGGTCAGCTAAAGCAGCTCGC, with 3.38; and CCTACTGGGCCATTCGGAGGTCATTGATCATATG, with 3.37; and TGATATAGGTAAAAGGTGAAAGTCGGTGTGGTAA, with 2.03.
Still for that read-out and setting: to CGTCCAAGGTCAGCAGGTCTGTGAAAGCGACGTG belongs 3.23; to ACTAGCAGGCCAAGTTTGGGTCTCTCAAACAAAG, 0.00651; to TCTTGTAGATCAAAGGTTAAGAATGCCGAAGCCT, 1.48.

Another test deals with RARg:RXRa (NR concentration 270 nM, RXRa partner concentration 90 nM). The description is as above. In short, it runs like this: as §1
For the sequence ACTCAGAGGACAAAGGTCAGAGCTACGCCAGTGA, the PBM binding z-score stood at 6.51.
Same read-out and setting: then CGTCCAAGGTCAAAGCTCAGTGAAGAGATGACGG, with 5.9; and CCTACTGGGCCAGTCAGAGGTCATTGATCATATG, with 3.94.
On the same count and under the same terms, to CCTACTGGGCCATCAGGTCTTTGATATCAACGTT belongs -0.0925; to ACTATTAGTTGATTTAGGGCAACCGATACGACGC, 0.306.
On the same count and under the same terms, then CCTCGGAGGACAGAAGGTTAGAGCTGTCCGCTTT, with 0.736; and CAGCCTAGGTCAGGGCCAGTGTAGGAGGAACGTT, with 2.76.
Take GCTTACGGGTCAAAGGTTTTAGCATGAATAGAAT: the PBM binding z-score stood at 4.83.
On the same count and under the same terms, then ATAGAAAGGTCGACGAGGTGAGTATACACCGTTT, with 3.98; and TCTAGTTGGTCAAAGGTCACACAATCGAAATGCG, with 7.33.
The same measure, in the same setting: to CCTACTGGGCCAAAGGTCATCGATTCCAATGCTC belongs 6.09; to CAAACTAGGTCACAGAGGTCAAAGTGCGTGCGTA, 7.46; to CGTCCAAGGTCAATGCTAGGTCAGCGAAAGCATT, 7.74.
On the same count and under the same terms, then CCTACTGGCCCATTCAGAGGTCATTGATCATATG, with 2.97; and ATCGAACGGTCGAAGGTGAGTATACCCACCCGAA, with 0.884.
The sequence CAAACTAGGTCACCGGAAGGTTAAAGTCCGCATG returned a PBM binding z-score of 6.51.
The same measure, in the same setting: to ATCTCTAGGTAAAGTTCAGTGGAAGATCGATAGA belongs 2.03; to ATCTCTAGCTAAAAGTTCAGTGAATCCCGAGGAT, 1.43.
In turn, CCTTACGGCTCACTCCAGGTTATAGCATCGGAGT gave a PBM binding z-score of -0.122.
On the same count and under the same terms, to AGAATGAGGTTAAGATCAGGGAAACAGAATACAT belongs 2.17; to AGAATGAGCTTAAGATCAGGGAAACAGAATACAT, -0.159; to GCAGACAGGTGAAACGCAGGTAACTCTGGGTGGC, 0.724.
The same measure, in the same setting: to ACAGACAGGTGATGAAGGTAACTCAAGCTATCAT belongs 0.288.
On the same count and under the same terms, to TCTGCTAGGCCAACGATGGTCAGCTAATCTGCTA belongs -0.269; to GTACCAAGGTGAATAGGTCGTTGACGAGTAGGCG, 2.91.
TCAGACAGGTGAAGTTAACTCAGGTACGCAGTCG: the PBM binding z-score was 0.588.
Turning to GATACAGGGACAAGGCCAGAGTACGCGTATTGAT, the PBM binding z-score was found to be 0.288.
Same read-out and setting: then ATCCCTAGGTAAGACTCAGTTCAGTGAAGAACGC, with -0.0118; and CCGACTGGGGCAAGGTTACGATAACGCACAGCCA, with 1.18; and TAGCCTAGGTGATGCGGGCCAGTATAGTGTCGGC, with -0.331.
Same read-out and setting: to ATCGAAAGCTCGACGAGGTGAGTATACACCGTTT belongs -0.12; to GCGACTGGGGCATAGCAGGTTACCATAAGGTTGG, 0.402.
The same measure, in the same setting: then TCTAGCAGGCCAGAGGGTCACTCATGAGGTACGG, with 2.59; and CCTGATAGGTCAATGGTCAGCTAAAGCAGCTCGC, with 4.62; and CCTACTGGGCCATTCGGAGGTCATTGATCATATG, with 3.59.
In turn, TGATATAGGTAAAAGGTGAAAGTCGGTGTGGTAA gave a PBM binding z-score of 1.86.
Sequence CGTCCAAGGTCAGCAGGTCTGTGAAAGCGACGTG came in with a PBM binding z-score of 5.26.
The same measure, in the same setting: to ACTAGCAGGCCAAGTTTGGGTCTCTCAAACAAAG belongs -0.231.
TCTTGTAGATCAAAGGTTAAGAATGCCGAAGCCT returned a PBM binding z-score of 1.72.

The values are drawn from the supplement of paper PMC6555819.
